Experimental data as given in PubChem BioAssay (NCATS).
Several values for one entry are separate records, joined by “and”; a condition that tells them apart may be missing. Equal entries are not always repeated. Inconclusive results are not listed. Activity calls are given as the source filed them. Unless noted, the call rests on the fitted dose curve; in most records, active means well fitted curve in the direction sought with a large enough effect; inconclusive means small, poorly fitted or top-dose-only effect, or another doubt; inactive means no such curve, though single readings can be large; an effect the other way counts as inactive or inconclusive. Residues, ends and D or L forms follow the SMILES beside them. *: point of attachment. Cbz = O=C(OCc1ccccc1)*; CH2Cl = ClC*

Legend:
[1] = molecular target: Aldehyde dehydrogenase, mitochondrial (Homo sapiens) (UniProt P05091); test: qHTS for Inhibitors of the Aldehyde Dehydrogenase Family (ALDH2) Confirmatory screens (AID 2061303; active means well fitted inhibition curve with a large enough effect; title and protocol of this record describe different tests; further: nearly all actives have a fitted effect of over 45% in size; further: potency means the concentration at half of the fitted maximal effect)
[2] = qHTS for Inhibitors of the Aldehyde Dehydrogenase Family (ALDH1A2, ALDH1A3, ALDH2, ALDH3A1) (AID 2061307); further: nearly all actives have a fitted effect of over 50% in size; on Potency: test system not described further here; potency means the concentration at half of the fitted maximal effect
[3] = molecular target: Retinaldehyde dehydrogenase 3 (Homo sapiens) (UniProt P47895); test: qHTS for Inhibitors of the Aldehyde Dehydrogenase Family (ALDH1A3) Confirmatory screens (AID 2061311); further: nearly all actives have a fitted effect of over 60% in size; further: potency means the concentration at half of the fitted maximal effect
[4] = molecular target: Retinal dehydrogenase 2 (Homo sapiens) (UniProt O94788); test: qHTS for Inhibitors of the Aldehyde Dehydrogenase Family (ALDH1A2) Confirmation screens (AID 2061314); further: nearly all actives have a fitted effect of over 65% in size; further: potency means the concentration at half of the fitted maximal effect
[5] = molecular target: Aldehyde dehydrogenase, mitochondrial (Homo sapiens) (UniProt P05091); test: qHTS for Inhibitors of the Aldehyde Dehydrogenase Family (ALDH2) Primary screen (AID 2061308); further: nearly all actives have a fitted effect of over 55% in size
[6] = molecular target: Retinaldehyde dehydrogenase 3 (Homo sapiens) (UniProt P47895); test: qHTS for Inhibitors of the Aldehyde Dehydrogenase Family (ALDH1A3) Primary screen (AID 2061315)
[7] = molecular target: Aldehyde dehydrogenase 1A1 (Homo sapiens) (UniProt P00352); test: qHTS for Inhibitors of the Aldehyde Dehydrogenase Family (ALDH1A1) Confirmatory screens (AID 2061316); further: nearly all actives have a fitted effect of over 65% in size; further: potency means the concentration at half of the fitted maximal effect
[8] = BET inhibitor-based combinations targeting novel dependencies in MECOM-rearranged (r) AML: OCI-AML3 cell line (AID 2202232); details: Potency: OCI-AML3 viability; further: potency means the concentration at half of the fitted maximal effect; nearly all actives have a fitted effect of over 35% in size
Procedure, shortened: (§1)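 Here, 11-point titrations of each agent were applied to 500 seeded cells and incubated 48 hr; CellTiter-Glo signal, scaled against DMSO and empty wells, was integrated as AUC, then Z-scored within the individual line.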

[9] = BET inhibitor-based combinations targeting novel dependencies in MECOM-rearranged (r) AML: MV-4-11 cell line (AID 2202233); further: potency means the concentration at half of the fitted maximal effect; nearly all actives have a fitted effect of over 45% in size
Procedure, shortened: (§2)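 Normalized to DMSO and empty-well controls, the luminescence data from CellTiter-Glo after 48 hr drug exposure were fitted across 11 concentrations. Reported metrics are area under the dose-response curve and its Z-transformed form.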

[10] = BET inhibitor-based combinations targeting novel dependencies in MECOM-rearranged (r) AML: UCSD-AML1 cell line (AID 2202235); further: series mostly up to about 46 µM; nearly all actives have a fitted effect of over 40% in size
Procedure, shortened: as §2

[11] = BET inhibitor-based combinations targeting novel dependencies in MECOM-rearranged (r) AML: AML-194 cell line (AID 2202237; further: nearly all actives have a fitted effect of over 40% in size)
Procedure, shortened: as §1

Measured: Potency

Clc1cccc(-c2ccc(C3Nc4cccc5cccc(c45)N3)o2)c1
active: [1] 5.04 µM | [2] 10.1 µM | [3] 1.59 µM | [4] 11.3 µM

Cn1nnnc1Sc1ncnc2scc(-c3cccc(Br)c3)c12
inactive: [1] | [2] | [5] | [6] | [7]

COc1ccc(NC(=O)c2ccc(-c3ccc(C(=N)N)cc3C)cc2)cc1N1CCN(C)CC1
inactive: [1] | [2] | [5]
active: [7] 12.7 µM

Cc1ccc(NC(=O)CN2C(=O)N/C(=C\c3cccn3-c3ccc(P(=O)(O)O)cc3)C2=O)cc1
inactive: [1] | [2] | [5] | [6] | [7]

Cc1ccc(CNc2ccc(N3CCN(C)CC3)cc2)cc1
inactive: [1] | [2] | [5] | [6] | [7]

Cc1cc2c(s1)c1cnn(Cc3ccc(-n4cncn4)cc3)c(=O)c1n2C
inactive: [5] | [6]
active: [1] 25.1 µM | [2] 14.1 µM | [7] 11.3 µM

N#Cc1c(-c2ccc3c(c2)OCO3)no[n+]1[O-]
inactive: [1] | [3] | [6] | [7]
active: [2] 1.13 µM | [4] 10.1 µM

Cc1noc(C)c1-c1cccc(-c2nn3c(=O)cc(N4CCNCC4)nc3s2)c1
inactive: [6]
active: [1] 3.98 µM | [2] 0.891 µM | [3] 17.8 µM | [4] 6.31 µM

NC(=O)C1CCN(c2nccc(-c3ccc4c(c3)OCCO4)n2)CC1
active: [1] 5.65 µM | [2] 7.98 µM | [3] 14.1 µM | [4] 14.2 µM | [7] 0.798 µM
inactive: [6]

CC(C)C[C@H](NC(=O)CNC(=O)OCc1ccccc1)C(=O)N[C@@H](Cc1ccccc1)C(=O)CCl (Cbz-Gly-Leu-Phe-CH2Cl)
inactive: [1] | [2] | [3] | [6] | [7]
active: [4] 8.96 µM

Cc1c(NC(=O)c2cc3c(s2)CCCC3)cccc1-c1cn(C)c(=O)c(Nc2ccc(C3C(=O)N(C)CCN3C)cc2)n1 (centres undefined)
active: [2] 10 µM | [3] 2 µM and 7.94 µM | [8] 16.6 µM | [9] 16.6 µM
not listed: [5] | [7]
inactive: all other assays above

Cc1nc(SCC(=O)c2ccc(F)cc2)n[nH]1
inactive: [1] | [2] | [3] | [4] | [6] | [7]

COc1ccccc1-c1cc(NCCc2ccccn2)c2onc(C)c2n1
inactive: [1] | [2] | [4] | [7]
active: [3] 22.4 µM

CC(=O)c1ccc(N2CCN(S(=O)(=O)c3ccc4c(c3)C(C)(C)C(=O)N4)CC2)cc1
active: [3] 5.01 µM
inactive: [1] | [2] | [4] | [7]

COc1ccc(-c2ccc(CNc3ccc(N4CCN(C(=O)OC(C)(C)C)CC4)cc3)o2)cc1
active: [1] 1.13 µM | [4] 11.3 µM | [7] 11.3 µM
inactive: [2] | [3] | [6]

Cc1ccc2nc3sc(C(=O)NCCN4CCOCC4)cc3cc2c1
inactive: [1] | [2] | [3] | [4] | [6] | [7]

O=C(O)c1cccnc1SC1=NS(=O)(=O)c2ccccc21
inactive: [1] | [2] | [3] | [6]
active: [4] 31.8 µM

CC(=O)c1ccc(NC(=O)CSc2ccc3nc(-c4ccccc4)cn3n2)cc1
active: [1] 22.9 µM | [2] 0.0576 µM | [3] 0.258 µM | [4] 15.8 µM | [7] 1.82 µM

COc1ccc(S(=O)(=O)Nc2cccc(-c3ccc(N4CCCCCC4)nn3)c2)c(OC)c1
inactive: [3] | [4] | [7]
active: [1] 28.2 µM | [2] 28.2 µM and 2.51 µM

O=C(O)c1cccc(-n2[nH]c(-c3ccccc3)cc2=O)c1
active: [1] 11.2 µM | [2] 5.01 µM | [3] 15.8 µM | [4] 7.98 µM | [7] 25.1 µM

Cc1cccc(CNc2ccnc(-c3cccc4ccccc34)n2)c1
inactive: [1] | [2] | [3] | [4] | [6] | [7]

COc1cccc(-c2nc(SCc3ccc(C)cc3)n3[nH]c(=O)cc3n2)c1
inactive: [1] | [2] | [4] | [7]
active: [3] 7.08 µM

CN(CC(=O)Nc1ccc(N2CCOCC2)cc1)Cc1c(O)ccc2ccccc12
active: [1] 11.3 µM | [2] 2.83 µM | [3] 15.9 µM | [4] 10.1 µM | [7] 2.52 µM

COc1ccnc(NC(=S)N2CCN(c3cccc(C(F)(F)F)c3)CC2)c1
active: [1] 12.6 µM | [2] 8.91 µM | [3] 7.12 µM | [4] 22.5 µM | [7] 10.1 µM

O=C(NCc1ccc(F)c(F)c1)c1ccc2nnc(-c3cccc(C(F)(F)F)c3)n2c1
active: [2] 8.91 µM
inactive: [1] | [3] | [4] | [7]
